# Entries with a potency or affinity are not part of this list.
# Target: Potassium voltage-gated channel subfamily KQT member 2 (Rattus norvegicus) (UniProt O88943)
# Experiment: potentiation of rat KCNQ2 current – cell-based, automated electrophysiology, mechanism study for KCNQ2 potentiator project, dose response (AID 2603)
# Details: KCNQ2-CHO cells, automated patch clamp current potentiation; at 30 µM (top of the series)
# Potassium voltage-gated channel subfamily KQT member 2 (Rattus norvegicus), sequence (O88943 whole entry, looked up): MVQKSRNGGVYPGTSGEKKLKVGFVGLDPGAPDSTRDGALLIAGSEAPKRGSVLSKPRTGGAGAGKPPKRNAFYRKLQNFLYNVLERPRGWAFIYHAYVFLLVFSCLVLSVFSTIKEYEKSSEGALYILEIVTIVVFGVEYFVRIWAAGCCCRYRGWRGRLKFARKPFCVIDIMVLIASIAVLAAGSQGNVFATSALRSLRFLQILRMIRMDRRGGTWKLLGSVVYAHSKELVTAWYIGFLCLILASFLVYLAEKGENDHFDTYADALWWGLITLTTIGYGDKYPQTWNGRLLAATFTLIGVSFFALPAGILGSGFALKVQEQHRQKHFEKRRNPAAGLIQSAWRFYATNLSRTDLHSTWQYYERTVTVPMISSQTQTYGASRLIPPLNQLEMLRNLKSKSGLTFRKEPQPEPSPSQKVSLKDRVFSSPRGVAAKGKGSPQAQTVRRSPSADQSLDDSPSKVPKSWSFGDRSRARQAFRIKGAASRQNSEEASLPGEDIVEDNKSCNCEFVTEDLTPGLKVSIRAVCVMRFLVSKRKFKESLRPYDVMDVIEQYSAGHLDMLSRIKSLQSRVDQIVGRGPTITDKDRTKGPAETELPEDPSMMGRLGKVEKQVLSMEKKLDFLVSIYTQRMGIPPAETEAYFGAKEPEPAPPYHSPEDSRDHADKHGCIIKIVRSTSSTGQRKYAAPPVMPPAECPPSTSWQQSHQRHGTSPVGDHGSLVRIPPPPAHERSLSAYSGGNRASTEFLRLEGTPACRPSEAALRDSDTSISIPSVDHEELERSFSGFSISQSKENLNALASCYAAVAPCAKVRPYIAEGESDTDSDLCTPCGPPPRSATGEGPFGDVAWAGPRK
compound,measurement,value
O=c1[nH]sc2cc(F)ccc12,potentiation,102

# — PubChem BioAssay AID2603 (Johns Hopkins Ion Channel Center, 2010)
